# The sample as a whole holds a higher share of the strongest signals than the screen did.
# Experiments:
# Experiment in all cases: glycan array binding signal (z-score within array); higher = stronger binding
# Conditions in all cases: glycan notation: IUPAC condensed, linker removed; mutation: R120K
# [1] = molecular target: Fuc(a1-2)Gal(b1-3)GlcNAc(b1-3)GalNAc
# Outline: (§1)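 Columns mapping to the same glycan were averaged after glycan names were converted to IUPAC-condensed notation. The data come from 3228 arrays in the Consortium for Functional Glycomics database, limited to those with an available protein sequence. Binding is reported as a within-array Z-score averaged across arrays of one protein sequence and across linkers.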
# [2] = molecular target: Fuc(a1-2)Gal(b1-3)[Fuc(a1-4)]GlcNAc(b1-2)Man(a1-3)[Fuc(a1-2)Gal(b1-3)[Fuc(a1-4)]GlcNAc(b1-2)Man(a1-3)]Man(b1-4)GlcNAc(b1-4)GlcNAc
# Outline: as §1
# [3] = molecular target: Fuc(a1-2)Gal(b1-4)Fuc(a1-3)]GlcNAc(b1-2)Man(a1-3)[Fuc(a1-2)Gal(b1-4)[Fuc(a1-3)]GlcNAc(b1-2)Man(a1-6)]Man(b1-4)GlcNAc(b1-4)GlcNAc
# Outline: as §1
# [4] = molecular target: Fuc(a1-2)Gal(b1-4)GlcNAc(b1-3)Gal(b1-4)GlcNAc(b1-2)Man(a1-3)[Fuc(a1-2)Gal(b1-4)GlcNAc(b1-3)Gal(b1-4)GlcNAc(b1-2)Man(a1-6)]Man(b1-4)GlcNAc(b1-4)GlcNAc
# Outline: as §1
# [5] = molecular target: Fuc(a1-2)Gal(b1-4)[Fuc(a1-3)]GlcNAc
# Outline: as §1
# [6] = molecular target: Fuc(a1-2)Gal6S(b1-3)GlcNAc6S
# Outline: as §1
# [7] = molecular target: Fuc(a1-2)[Gal(a1-3)]Gal(b1-3)GlcNAc(b1-2)Man(a1-3)[Fuc(a1-2)[Gal(a1-3)]Gal(b1-3)GlcNAc(b1-2)Man(a1-6)]Man(b1-4)GlcNAc(b1-4)[Fuc(a1-6)]GlcNAc
# Outline: as §1
# [8] = molecular target: Fuc(a1-2)[Gal(a1-3)]Gal(b1-4)GlcNAc(b1-3)[Fuc(a1-2)[Gal(a1-3)]Gal(b1-4)GlcNAc(b1-6)]GalNAc
# Outline: as §1
# Fuc(a1-3)GlcNAc = molecular target: Fuc(a1-3)GlcNAc
# Outline: as §1
# [9] = molecular target: Fuc(a1-3)[Gal(b1-4)]GlcNAc(b1-3)Gal(b1-3)[Fuc(a1-4)]GlcNAc
# Outline: as §1
# Fuc(a1-4)GlcNAc = molecular target: Fuc(a1-4)GlcNAc
# Outline: as §1
# [10] = molecular target: Gal(a1-3)Gal(b1-3)GlcNAc(b1-2)Man
# Outline: as §1
# [11] = molecular target: Gal(a1-3)Gal(b1-4)[Fuc(a1-3)]GlcNAc(b1-2)Man(a1-3)[Gal(a1-3)Gal(b1-4)[Fuc(a1-3)]GlcNAc(b1-2)Man(a1-6)]Man(b1-4)GlcNAc(b1-4)GlcNAc
# Outline: as §1
# [12] = molecular target: Gal(b1-3)GlcNAc(b1-2)Man(a1-3)[Gal(b1-3)GlcNAc(b1-2)Man(a1-6)]Man(b1-4)GlcNAc(b1-4)[Fuc(a1-6)]GlcNAc
# Outline: as §1
# Gal(b1-4)Gal = molecular target: Gal(b1-4)Gal
# Outline: as §1
# [13] = molecular target: Gal(b1-4)GlcNAc(b1-3)Gal(b1-3)GalNAc
# Outline: as §1
# [14] = molecular target: Gal(b1-4)GlcNAc(b1-3)Gal(b1-4)GlcNAc(b1-2)Man(a1-3)[Gal(b1-4)GlcNAc(b1-3)Gal(b1-4)GlcNAc(b1-2)Man(a1-6)]Man(b1-4)GlcNAc(b1-4)[Fuc(a1-6)]GlcNAc
# Outline: as §1
# [15] = molecular target: Gal(b1-4)GlcNAc(b1-3)Gal(b1-4)GlcNAc(b1-3)Gal(b1-4)GlcNAc(b1-3)Gal(b1-4)GlcNAc(b1-2)[Gal(b1-4)GlcNAc(b1-3)Gal(b1-4)GlcNAc(b1-3)Gal(b1-4)GlcNAc(b1-3)Gal(b1-4)GlcNAc(b1-6)]Man(a1-6)[Gal(b1-4)GlcNAc(b1-3)Gal(b1-4)GlcNAc(b1-3)Gal(b1-4)GlcNAc(b1-3)Gal(b1-4)GlcNAc(b1-2)Man(a1-3)]Man(b1-4)GlcNAc(b1-4)[Fuc(a1-6)]GlcNAc
# Outline: as §1
# [16] = molecular target: Gal(b1-4)GlcNAc(b1-3)GalNAc
# Outline: as §1
# [17] = molecular target: Gal(b1-4)GlcNAc(b1-6)GalNAc
# Outline: as §1
# Gal(b1-4)GlcNAc6P = molecular target: Gal(b1-4)GlcNAc6P
# Outline: as §1
# Gal3S(b1-3)GlcNAc = molecular target: Gal3S(b1-3)GlcNAc
# Outline: as §1
# GalNAc3S(b1-4)GlcNAc = molecular target: GalNAc3S(b1-4)GlcNAc
# Outline: as §1
# GalNAc3S(b1-4)GlcNAc3S = molecular target: GalNAc3S(b1-4)GlcNAc3S
# Outline: as §1
# [18] = molecular target: GalNAc3S(b1-4)[Fuc(a1-3)]GlcNAc
# Outline: as §1
# [19] = molecular target: GlcNAc(b1-2)Man(a1-3)[GlcNAc(b1-2)Man(a1-6)]Man(b1-4)GlcNAc(b1-4)[Fuc(a1-6)]GlcNAc
# Outline: as §1
# [20] = molecular target: GlcNAc(b1-2)[GlcNAc(b1-4)]Man(a1-3)[GlcNAc(b1-4)][GlcNAc(b1-2)Man(a1-6)]Man(b1-4)GlcNAc(b1-4)GlcNAc
# Outline: as §1
# [21] = molecular target: GlcNAc(b1-2)[GlcNAc(b1-6)]Man(a1-6)[GlcNAc(b1-2)Man(a1-3)]Man(b1-4)GlcNAc(b1-4)GlcNAc
# Outline: as §1
# [22] = molecular target: GlcNAc(b1-3)Gal(b1-4)GlcNAc(b1-2)Man(a1-3)[GlcNAc(b1-3)Gal(b1-4)GlcNAc(b1-2)Man(a1-6)]Man(b1-4)GlcNAc(b1-4)[Fuc(a1-6)]GlcNAc
# Outline: as §1
# [23] = molecular target: GlcNAc(b1-3)Gal(b1-4)GlcNAc(b1-2)[GlcNAc(b1-3)Gal(b1-4)GlcNAc(b1-6)]Man(a1-6)[GlcNAc(b1-3)Gal(b1-4)GlcNAc(b1-2)Man(a1-3)]Man(b1-4)GlcNAc(b1-4)GlcNAc
# Outline: as §1
# [24] = molecular target: GlcNAc(b1-3)Gal(b1-4)GlcNAc(b1-3)GalNAc
# Outline: as §1
# Kdn(a2-3)Gal(b1-4)Glc = molecular target: Kdn(a2-3)Gal(b1-4)Glc
# Outline: as §1
# [25] = molecular target: Man(a1-2)Man(a1-2)Man(a1-6)[Man(a1-3)]Man
# Outline: as §1
# [26] = molecular target: Man(a1-2)Man(a1-6)[Man(a1-3)]Man(a1-6)[Man(a1-2)Man(a1-2)Man(a1-3)]Man
# Outline: as §1
# Neu5Ac(a2-3)Gal = molecular target: Neu5Ac(a2-3)Gal
# Outline: as §1
# [27] = molecular target: Neu5Ac(a2-3)Gal(b1-3)GalNAc
# Outline: as §1
# [28] = molecular target: Neu5Ac(a2-3)Gal(b1-3)GalNAc(b1-4)Gal(b1-4)Glc
# Outline: as §1
# [29] = molecular target: Neu5Ac(a2-3)Gal(b1-3)GalNAc(b1-4)[Neu5Ac(a2-8)Neu5Ac(a2-3)]Gal(b1-4)Glc
# Outline: as §1
# [30] = molecular target: Neu5Ac(a2-3)Gal(b1-3)GlcNAc(b1-2)Man(a1-3)[Neu5Ac(a2-3)Gal(b1-3)GlcNAc(b1-2)Man(a1-6)]Man(b1-4)GlcNAc(b1-4)GlcNAc
# Outline: as §1
# [31] = molecular target: Neu5Ac(a2-3)Gal(b1-3)]Neu5Ac(a2-3)Gal(b1-4)]GlcNAc
# Outline: as §1
# Neu5Ac(a2-3)Gal(b1-4)Glc = molecular target: Neu5Ac(a2-3)Gal(b1-4)Glc
# Outline: as §1
# [32] = molecular target: Neu5Ac(a2-3)Gal(b1-4)GlcNAc(b1-2)Man(a1-3)[GlcNAc(b1-4)][Neu5Ac(a2-3)Gal(b1-4)GlcNAc(b1-2)Man(a1-6)]Man(b1-4)GlcNAc(b1-4)GlcNAc
# Outline: as §1
# [33] = molecular target: Neu5Ac(a2-3)Gal(b1-4)[Fuc(a1-3)]GlcNAc(b1-6)[Gal(b1-3)]GalNAc
# Outline: as §1
# [34] = molecular target: Neu5Ac(a2-6)Gal(b1-4)GlcNAc(b1-2)[Neu5Ac(a2-6)Gal(b1-4)GlcNAc(b1-4)]Man(a1-3)[GlcNAc(b1-4)][Neu5Ac(a2-6)Gal(b1-4)GlcNAc(b1-2)[Neu5Ac(a2-6)Gal(b1-4)GlcNAc(b1-6)]Man(a1-6)]Man(b1-4)GlcNAc(b1-4)GlcNAc
# Outline: as §1
# [35] = molecular target: Neu5Ac(a2-6)Gal(b1-4)GlcNAc(b1-3)Gal(b1-3)GlcNAc
# Outline: as §1
# [36] = molecular target: Neu5Ac(a2-6)GlcNAc(b1-4)GlcNAc
# Outline: as §1
# [37] = molecular target: Neu5Ac(a2-8)Neu5Ac(a2-8)Neu5Ac(a2-3)[GalNAc(b1-4)]Gal(b1-4)Glc
# Outline: as §1
# [38] = molecular target: Neu5Ac(b2-6)Gal(b1-4)GlcNAc
# Outline: as §1
# [39] = molecular target: Neu5Gc(a2-8)Neu5Gc(a2-3)Gal(b1-4)GlcNAc(b1-3)Gal(b1-4)GlcNAc
# Outline: as §1
# [40] = molecular target: Neu5Gc(b2-6)Gal(b1-4)GlcNAc
# Outline: as §1
binder,measurement,setting,value
"Siglec-9 (Homo sapiens), Q9Y336 (protein) MLLLLLPLLWGRERAEGQTSKLLTMQSSVTVQEGLCVHVPCSFSYPSHGWIYPGPVVHGYWFREGANTDQDAPVATNNPARAVWEETRDRFHLLGDPHTKNCTLSIRDARRSDAGRYFFKMEKGSIKWNYKHHRLSVNVTALTHRPNILIPGTLESGCPQNLTCSVPWACEQGTPPMISWIGTSVSPLDPSTTRSSVLTLIPQPQDHGTSLTCQVTFPGASVTTNKTVHLNVSYPPQNLTMTVFQGDGTVSTVLGNGSSLSLPEGQSLRLVCAVDAVDSNPPARLSLSWRGLTLCPSQPSNPGVLELPWVHLRDAAEFTCRAQNPLGSQQVYLNVSLQSKATSGVTQGVVGGAGATALVFLSFCVIFVVVRSCRKKSARPAAGVGDTGIEDANAVRGSASQGPLTEPWAEDSPPDQPPPASARSSVGEGELQYASLSFQMVKPWDSRGQEATDTEYSEIKIHR",glycan array binding signal (z-score),[1],-0.33
same,glycan array binding signal (z-score),[2],2.09
same,glycan array binding signal (z-score),[3],6.8
same,glycan array binding signal (z-score),[4],-0.282
same,glycan array binding signal (z-score),[5],-0.297
same,glycan array binding signal (z-score),[6],2.46
same,glycan array binding signal (z-score),[7],1.14
same,glycan array binding signal (z-score),[8],5.67
same,glycan array binding signal (z-score),Fuc(a1-3)GlcNAc,-0.568
same,glycan array binding signal (z-score),[9],-0.304
same,glycan array binding signal (z-score),Fuc(a1-4)GlcNAc,2.96
same,glycan array binding signal (z-score),[10],0.513
same,glycan array binding signal (z-score),[11],3.77
same,glycan array binding signal (z-score),[12],-0.25
same,glycan array binding signal (z-score),Gal(b1-4)Gal,1.95
same,glycan array binding signal (z-score),[13],0.236
same,glycan array binding signal (z-score),[14],-0.136
same,glycan array binding signal (z-score),[15],-0.342
same,glycan array binding signal (z-score),[16],-0.357
same,glycan array binding signal (z-score),[17],0.335
same,glycan array binding signal (z-score),Gal(b1-4)GlcNAc6P,0.464
same,glycan array binding signal (z-score),Gal3S(b1-3)GlcNAc,-0.347
same,glycan array binding signal (z-score),GalNAc3S(b1-4)GlcNAc,-0.59
same,glycan array binding signal (z-score),GalNAc3S(b1-4)GlcNAc3S,-0.23
same,glycan array binding signal (z-score),[18],-0.228
same,glycan array binding signal (z-score),[19],-0.036
same,glycan array binding signal (z-score),[20],8.32
same,glycan array binding signal (z-score),[21],-0.232
same,glycan array binding signal (z-score),[22],0.432
same,glycan array binding signal (z-score),[23],-0.559
same,glycan array binding signal (z-score),[24],0.35
same,glycan array binding signal (z-score),Kdn(a2-3)Gal(b1-4)Glc,0.194
same,glycan array binding signal (z-score),[25],0.213
same,glycan array binding signal (z-score),[26],-0.231
same,glycan array binding signal (z-score),Neu5Ac(a2-3)Gal,-0.145
same,glycan array binding signal (z-score),[27],4.95
same,glycan array binding signal (z-score),[28],0.412
same,glycan array binding signal (z-score),[29],0.069
same,glycan array binding signal (z-score),[30],3.12
same,glycan array binding signal (z-score),[31],-0.118
same,glycan array binding signal (z-score),Neu5Ac(a2-3)Gal(b1-4)Glc,4.42
same,glycan array binding signal (z-score),[32],-0.284
same,glycan array binding signal (z-score),[33],-0.345
same,glycan array binding signal (z-score),[34],-0.023
same,glycan array binding signal (z-score),[35],-0.551
same,glycan array binding signal (z-score),[36],-0.275
same,glycan array binding signal (z-score),[37],-0.338
same,glycan array binding signal (z-score),[38],-0.52
same,glycan array binding signal (z-score),[39],-0.414
same,glycan array binding signal (z-score),[40],-0.2

# Reference: the supplement of paper PMC8728848
